# Assay results taken from PubChem BioAssay AID1159580 (chemical genetic matrix, 2015).
# Out of some 5,500 compounds screened, about 2,000 (36%) were called active. Inconclusive results (about 18%) are left out. Some of the results follow. A number with no mark means an inactive call. No stated cut-off is given here; in the data, active means normalized growth mostly below about 0.91 (no sharp cut-off); inconclusive means no clear call, values can overlap the other calls; inactive means mostly above about 0.92.
# Experiment: chemical genetic growth profiling, strain panel (AID 1159580);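 further: tested at 20 µM; growth read once vehicle control cultures reached saturation at 30 °C; 1 = growth at the plate median or of vehicle wells; lower values mean less growth of the strain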
# Details: growth OD
smiles,measurement,setting,value
O=C(O)c1cccnc1,normalized growth,"S. cerevisiae deletion strains, locus YJR075W, strain HOC1, hits give low values",1.06
same,normalized growth,"S. cerevisiae deletion strains, locus YKL009W, strain mrt4, hits give low values",0.982
same,normalized growth,"S. cerevisiae deletion strains, locus YKL068W, hits give low values",0.991
same,normalized growth,"S. cerevisiae deletion strains, locus YKL085W, strain MDH1 (second series), hits give low values",1.01
same,normalized growth,"S. cerevisiae deletion strains, locus YKL085W, strain MDH1, hits give low values",1.01
same,normalized growth,"S. cerevisiae deletion strains, locus YKL160W, strain elf1, hits give low values",1.01
same,normalized growth,"S. cerevisiae deletion strains, locus YKL190W, strain CNB1, hits give low values",0.997
same,normalized growth,"S. cerevisiae deletion strains, locus YKR001C, strain vps1, hits give low values",0.986
same,normalized growth,"S. cerevisiae deletion strains, locus YKR026C, strain gcn3, hits give low values",0.988
same,normalized growth,"S. cerevisiae deletion strains, locus YKR091W, strain srl3, hits give low values",0.996
same,normalized growth,"S. cerevisiae deletion strains, locus YLL001W, strain dnm1, hits give low values",0.999
same,normalized growth,"S. cerevisiae deletion strains, locus YLL026W, hits give low values",1
same,normalized growth,"S. cerevisiae deletion strains, locus YLL041C, strain sdh2, hits give low values",0.992
same,normalized growth,"S. cerevisiae deletion strains, locus YLR027C, strain aat2, hits give low values",1
same,normalized growth,"S. cerevisiae deletion strains, locus YLR039C, strain RIC1, hits give low values",0.982
same,normalized growth,"S. cerevisiae deletion strains, locus YLR058C, strain SHM2, hits give low values",0.981
same,normalized growth,"S. cerevisiae deletion strains, locus YLR102C, strain apc9, hits give low values",0.997
same,normalized growth,"S. cerevisiae deletion strains, locus YLR113W, strain HOG1, hits give low values",0.995
same,normalized growth,"S. cerevisiae deletion strains, locus YLR221C, strain rsa3, hits give low values",1.02
same,normalized growth,"S. cerevisiae deletion strains, locus YLR258W, strain gsy2, hits give low values",1.01
same,normalized growth,"S. cerevisiae deletion strains, locus YLR262C, strain YPT6 (second series), hits give low values",1.01
same,normalized growth,"S. cerevisiae deletion strains, locus YLR262C, strain YPT6, hits give low values",0.941
same,normalized growth,"S. cerevisiae deletion strains, locus YLR268W, strain sec22, hits give low values",1.13 [resistant] (active)
same,normalized growth,"S. cerevisiae deletion strains, locus YLR320W, strain mms22, hits give low values",1.02
same,normalized growth,"S. cerevisiae deletion strains, locus YLR330W, strain CHS5, hits give low values",0.999
same,normalized growth,"S. cerevisiae deletion strains, locus YLR342W, strain FKS1 (second series), hits give low values",0.999
same,normalized growth,"S. cerevisiae deletion strains, locus YLR342W, strain FKS1, hits give low values",0.992
same,normalized growth,"S. cerevisiae deletion strains, locus YLR357W, strain rsc2, hits give low values",0.991
same,normalized growth,"S. cerevisiae deletion strains, locus YLR370C, strain arc18, hits give low values",1
same,normalized growth,"S. cerevisiae deletion strains, locus YLR371W, strain rom2, hits give low values",0.985
same,normalized growth,"S. cerevisiae deletion strains, locus YLR384C, strain iki3, hits give low values",1.01
same,normalized growth,"S. cerevisiae deletion strains, locus YLR418C, strain cdc73, hits give low values",1.04
same,normalized growth,"S. cerevisiae deletion strains, locus YML016C, strain PPZ1, hits give low values",1.01
same,normalized growth,"S. cerevisiae deletion strains, locus YML032C, strain rad52, hits give low values",1.05
same,normalized growth,"S. cerevisiae deletion strains, locus YML120C, strain ndi1, hits give low values",0.993
same,normalized growth,"S. cerevisiae deletion strains, locus YML124C, strain tub3, hits give low values",0.995
same,normalized growth,"S. cerevisiae deletion strains, locus YMR058W, strain fet3, hits give low values",0.996
same,normalized growth,"S. cerevisiae deletion strains, locus YMR078C, strain ctf18, hits give low values",0.991
same,normalized growth,"S. cerevisiae deletion strains, locus YMR125W, strain sto1, hits give low values",0.979
same,normalized growth,"S. cerevisiae deletion strains, locus YMR129W, hits give low values",0.97
same,normalized growth,"S. cerevisiae deletion strains, locus YMR205C, strain PFK2, hits give low values",1.04
same,normalized growth,"S. cerevisiae deletion strains, locus YMR223W, strain ubp8, hits give low values",1
same,normalized growth,"S. cerevisiae deletion strains, locus YMR231W, strain pep5, hits give low values",1
same,normalized growth,"S. cerevisiae deletion strains, locus YMR263W, strain SAP30, hits give low values",1.01
same,normalized growth,"S. cerevisiae deletion strains, locus YMR307W, strain GAS1, hits give low values",0.938
same,normalized growth,"S. cerevisiae deletion strains, locus YNL067W, strain RPL9B, hits give low values",1.03
same,normalized growth,"S. cerevisiae deletion strains, locus YNL071W, strain lat1, hits give low values",0.975
same,normalized growth,"S. cerevisiae deletion strains, locus YNL128W, strain TEP1, hits give low values",0.971
same,normalized growth,"S. cerevisiae deletion strains, locus YNL153C, strain GIM3, hits give low values",1.03
same,normalized growth,"S. cerevisiae deletion strains, locus YNL183C, strain NPR1, hits give low values",0.961
same,normalized growth,"S. cerevisiae deletion strains, locus YNL209W, strain ssb2, hits give low values",0.99
same,normalized growth,"S. cerevisiae deletion strains, locus YNL233W, strain BNI4, hits give low values",1.05
same,normalized growth,"S. cerevisiae deletion strains, locus YNL248C, strain rpa49, hits give low values",1.01
same,normalized growth,"S. cerevisiae deletion strains, locus YNL250W, strain rad50, hits give low values",0.991
same,normalized growth,"S. cerevisiae deletion strains, locus YNL271C, strain bni1, hits give low values",0.992
same,normalized growth,"S. cerevisiae deletion strains, locus YNL298W, strain CLA4, hits give low values",0.977
same,normalized growth,"S. cerevisiae deletion strains, locus YNL307C, strain MCK1, hits give low values",1.02
same,normalized growth,"S. cerevisiae deletion strains, locus YNL322C, strain KRE1 (second series), hits give low values",0.997
same,normalized growth,"S. cerevisiae deletion strains, locus YNL322C, strain KRE1, hits give low values",0.996
same,normalized growth,"S. cerevisiae deletion strains, locus YNR049C, strain mso1, hits give low values",0.994
same,normalized growth,"S. cerevisiae deletion strains, locus YNR052C, strain pop2, hits give low values",1
same,normalized growth,"S. cerevisiae deletion strains, locus YOL006C, strain TOP1, hits give low values",1.03
same,normalized growth,"S. cerevisiae deletion strains, locus YOL012C, strain htz1",1.06
same,normalized growth,"S. cerevisiae deletion strains, locus YOL147C, strain pex11, hits give low values",1
same,normalized growth,"S. cerevisiae deletion strains, locus YOR001W, strain rrp6, hits give low values",0.977
same,normalized growth,"S. cerevisiae deletion strains, locus YOR061W, strain CKA2, hits give low values",0.97
same,normalized growth,"S. cerevisiae deletion strains, locus YOR069W, strain VPS5, hits give low values",0.996
same,normalized growth,"S. cerevisiae deletion strains, locus YOR070C, strain gyp1, hits give low values",1
same,normalized growth,"S. cerevisiae deletion strains, locus YOR080W, strain dia2, hits give low values",0.993
same,normalized growth,"S. cerevisiae deletion strains, locus YOR083W, strain WHI5, hits give low values",1.03
same,normalized growth,"S. cerevisiae deletion strains, locus YOR106W, strain vam3, hits give low values",1.05
same,normalized growth,"S. cerevisiae deletion strains, locus YOR136W, strain idh2, hits give low values",1
same,normalized growth,"S. cerevisiae deletion strains, locus YOR144C, strain elg1, hits give low values",0.995
same,normalized growth,"S. cerevisiae deletion strains, locus YOR184W, strain ser1, hits give low values",1.03
same,normalized growth,"S. cerevisiae deletion strains, locus YOR231W, strain MKK1, hits give low values",1.01
same,normalized growth,"S. cerevisiae deletion strains, locus YOR265W, strain rbl2, hits give low values",1
same,normalized growth,"S. cerevisiae deletion strains, locus YOR270C, strain vph1, hits give low values",0.978
same,normalized growth,"S. cerevisiae deletion strains, locus YOR290C, strain snf2, hits give low values",0.996
same,normalized growth,"S. cerevisiae deletion strains, locus YOR316C, strain cot1, hits give low values",0.998
same,normalized growth,"S. cerevisiae deletion strains, locus YPL051W, strain arl3, hits give low values",1.05
same,normalized growth,"S. cerevisiae deletion strains, locus YPL055C, strain LGE1, hits give low values",1.01
same,normalized growth,"S. cerevisiae deletion strains, locus YPL078C, strain atp4, hits give low values",0.999
same,normalized growth,"S. cerevisiae deletion strains, locus YPL106C, strain sse1, hits give low values",1.03
same,normalized growth,"S. cerevisiae deletion strains, locus YPL240C, strain hsp82, hits give low values",1.01
same,normalized growth,"S. cerevisiae deletion strains, locus YPL241C, strain CIN2, hits give low values",0.992
same,normalized growth,"S. cerevisiae deletion strains, locus YPL256C, strain CLN2, hits give low values",1.01
same,normalized growth,"S. cerevisiae deletion strains, locus YPR119W, strain clb2, hits give low values",0.998
same,normalized growth,"S. cerevisiae deletion strains, locus YPR141C, strain kar3, hits give low values",0.991
same,normalized growth,"S. cerevisiae deletion strains, locus YPR163C, strain tif3, hits give low values",0.995
same,normalized growth,"S. cerevisiae deletion strains, locus YPR167C, strain met16, hits give low values",1
same,normalized growth,"S. cerevisiae deletion strains, strain wtn01, hits give low values",1.04
same,normalized growth,"S. cerevisiae strains, strain wild type, hits give low values",0.995
